According to PMC4336329 (PLoS ONE, 2015):
Screen size: about 310,000 compounds; about 2,200 (0.71%) showed an effect of 50% or more. The effect is printed as a negative number. The sample holds strong results, similar compounds and a random draw of the others, so the mix is not that of the screen.

What follows are molecules tested against human ether-à-go-go-related gene (hERG) potassium channel (human, UniProt Q12809) (assay: primary screen, population patch clamp on CHO cells stably expressing hERG; higher = less effect of the substance).
Chain of human ether-à-go-go-related gene (hERG) potassium channel (Q12809 whole entry, looked up): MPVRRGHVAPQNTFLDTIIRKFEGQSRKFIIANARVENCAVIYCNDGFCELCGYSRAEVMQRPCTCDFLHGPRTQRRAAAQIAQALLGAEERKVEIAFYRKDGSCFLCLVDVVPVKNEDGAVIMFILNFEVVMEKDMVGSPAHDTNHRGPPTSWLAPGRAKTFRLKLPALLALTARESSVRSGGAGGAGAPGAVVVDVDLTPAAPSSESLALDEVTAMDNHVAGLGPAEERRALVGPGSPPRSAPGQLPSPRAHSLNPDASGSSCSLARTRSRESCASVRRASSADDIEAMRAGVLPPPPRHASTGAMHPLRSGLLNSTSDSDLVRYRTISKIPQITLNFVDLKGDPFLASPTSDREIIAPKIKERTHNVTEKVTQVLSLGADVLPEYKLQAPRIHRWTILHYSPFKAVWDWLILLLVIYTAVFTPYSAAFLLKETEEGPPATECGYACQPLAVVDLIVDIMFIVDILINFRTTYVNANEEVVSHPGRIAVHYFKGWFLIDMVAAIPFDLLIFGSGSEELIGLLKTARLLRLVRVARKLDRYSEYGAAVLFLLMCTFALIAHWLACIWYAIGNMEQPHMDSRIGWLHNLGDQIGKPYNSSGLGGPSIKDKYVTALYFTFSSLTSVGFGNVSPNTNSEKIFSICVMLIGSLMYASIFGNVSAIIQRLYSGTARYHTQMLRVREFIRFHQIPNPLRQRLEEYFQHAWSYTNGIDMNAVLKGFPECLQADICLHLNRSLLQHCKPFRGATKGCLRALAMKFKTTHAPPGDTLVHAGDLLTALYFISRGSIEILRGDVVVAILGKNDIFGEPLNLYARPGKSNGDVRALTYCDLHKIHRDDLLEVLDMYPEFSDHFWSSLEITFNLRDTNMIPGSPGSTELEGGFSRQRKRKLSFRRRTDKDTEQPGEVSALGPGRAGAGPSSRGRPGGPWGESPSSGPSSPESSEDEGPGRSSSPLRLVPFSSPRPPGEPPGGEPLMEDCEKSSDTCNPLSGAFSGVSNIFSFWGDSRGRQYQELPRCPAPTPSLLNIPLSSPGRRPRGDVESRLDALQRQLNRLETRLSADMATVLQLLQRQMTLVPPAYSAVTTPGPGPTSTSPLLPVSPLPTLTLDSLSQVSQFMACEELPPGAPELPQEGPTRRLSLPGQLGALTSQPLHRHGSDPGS

Compared with `CCC(C)N(C)Cc1cccc(C2(O)CCN(S(=O)(=O)c3ccc(F)c(C)c3)CC2)c1` (centres unmarked), `Cc1cc(S(=O)(=O)N2CCN(c3c(C)cccc3C)CC2)ccc1F` is higher in “hERG current change (%, negative = inhibition) at 1uM” value: -71.2% for the first, -0.574% for the second.

Going from `Cc1c(O[C@@H]2O[C@H](CO)[C@@H](O)[C@H](O)[C@H]2O)ccc2c1oc(=O)c1ccccc12` to `Cc1ccc2cc(CNCCc3ccccc3C)c(=O)[nH]c2c1`, the “hERG current change (%, negative = inhibition) at 1uM” value falls from 16.9% to -42.9%.

`Cn1cccc1Cc1nnc(SCC(=O)N2CCCC2)n1CCc1ccccc1` and `CCCCOc1ccc(C(=O)NCC(=O)N2CC=C(c3ccccc3)CC2)cc1` are the same in “hERG current change (%, negative = inhibition) at 1uM” value: 10.7% for the first, 10.7% for the second.

Going from `Cc1nc2nc(N)nn2c(C)c1C/C=C/c1ccccc1` to `Cc1cccc(CCNCc2cc3cccc(C)c3[nH]c2=O)c1`, the “hERG current change (%, negative = inhibition) at 1uM” value falls from 2.83% to -35.7%.

Going from `Cc1nnc2ccc(-c3cccc(NC(=O)c4ccco4)c3)nn12` to `Cc1nnc2ccc(-c3cccc(NC(=O)c4ccc(Br)o4)c3)nn12`, the “hERG current change (%, negative = inhibition) at 1uM” value falls from 1.54% to -52.2%.

Going from `Cc1nnc2ccc(-c3cccc(NC(=O)c4ccc(Cl)nc4)c3)nn12` to `Cc1ccccc1-n1cc(-c2ccc(Br)cc2)nc1SCC(N)=O`, the “hERG current change (%, negative = inhibition) at 1uM” value rises from -1.98% to 10.3%.

First: COc1ccc(CN2CCSc3sccc3C2=O)cc1
Second: COc1ccc(CNC(=O)C(C)N2C(=O)NC(c3ccccc3)(c3ccccc3)C2=O)cc1 (centres unmarked)
The “hERG current change (%, negative = inhibition) at 1uM” value of the first is higher: 3.85% for the first, -56.1% for the second.

First: CCc1ccc(Nc2ncc3c(n2)CC(c2ccco2)CC3=O)cc1 (centres unmarked)
Second: Cc1ccc(-n2c(SCC3CNC(=O)O3)nnc2-c2ccccc2)cc1C (centres unmarked)
The “hERG current change (%, negative = inhibition) at 1uM” value of the first is higher: 5.43% for the first, 0.305% for the second.

Compared with `Cn1nccc1C(=O)N1CCN(c2ncccn2)CC1`, `CCCN1CCN(C(=O)c2oc3c(Cl)cccc3c2C)CC1` is lower in “hERG current change (%, negative = inhibition) at 1uM” value: 9.95% for the first, -0.0965% for the second.

Going from `CN1CCNC(=O)C1CC(=O)N1CC=C(c2ccc(F)cc2)CC1` (centres unmarked) to `Cl.NC(=O)c1ccc(OCCC(O)N2CC=C(c3ccc(F)cc3)CC2)cc1` (centres unmarked), the “hERG current change (%, negative = inhibition) at 1uM” value falls from 16.2% to -53%.

First: O=C(NCc1ccccc1)c1cccc(S(=O)(=O)NCc2ccccc2)c1
Second: CCNC(=O)NC(=O)C(C)N1C(=O)NC(c2ccccc2)(c2ccccc2)C1=O (centres unmarked)
The “hERG current change (%, negative = inhibition) at 1uM” value of the first is higher: 6.18% for the first, -2.55% for the second.

Going from `CCN(CC)c1ccc(NC(=O)C2CCC(CNc3c(N4CCCC4)c(=O)c3=O)CC2)c(C)c1` (centres unmarked) to `COc1ccc(C(=O)NC2CC2)cc1OC1CCN(Cc2ccc(F)cc2F)CC1`, the “hERG current change (%, negative = inhibition) at 1uM” value falls from 13.6% to -75.1%.

Going from `CCOc1ccc(C(C)=O)cc1COC(=O)C1=COCCO1` to `COc1ccc(C(=O)NCC(=O)OCc2ccc(F)cc2Cl)cc1OC`, the “hERG current change (%, negative = inhibition) at 1uM” value rises from -0.905% to 11.2%.

Compared with `CNCc1cc2ccc(C)cc2[nH]c1=O`, `Cc1cccc(CCNCc2cc3ccc(C)cc3[nH]c2=O)c1` is lower in “hERG current change (%, negative = inhibition) at 1uM” value: -6.99% for the first, -54.6% for the second.

Compared with `COc1ccc(CCNCc2cc3ccc(C)cc3[nH]c2=O)cc1OC`, `COc1ccc(CCN(Cc2cc3ccc(C)cc3[nH]c2=O)C(C)=O)cc1OC` is higher in “hERG current change (%, negative = inhibition) at 1uM” value: -53.5% for the first, -26.6% for the second.

First: Cc1ccc(Cl)cc1N1CCN(C(=O)Cc2c(C(=O)O)[nH]c3ccc(Cl)cc23)CC1
Second: COc1ccc(C(=O)NC2CCN(Cc3c(F)cccc3Cl)CC2)cc1OC
The “hERG current change (%, negative = inhibition) at 1uM” value of the first is higher: 22.4% for the first, 10.1% for the second.

First: COCCOc1cnn(-c2cc(Oc3ccc(C)cc3)ncn2)c(=O)c1Cl
Second: COCCNC(=O)c1cccc(OC2CCN(Cc3ccc(F)cc3OC)CC2)c1
The “hERG current change (%, negative = inhibition) at 1uM” value of the first is lower: 7.88% for the first, 10.6% for the second.

Compared with `CCOc1ccc(NC(=O)CN(C)C(=O)c2c(C)noc2C)cc1OCC`, `CCCCC(=O)Nc1cccc(NC(=O)CC)c1` is higher in “hERG current change (%, negative = inhibition) at 1uM” value: 9.87% for the first, 10.3% for the second.

First: CCN(CC)CCCNC(=S)Nc1ccc(Br)cc1
Second: CCCCNCC(=O)Nc1ccc(NC(=O)CNCCCC)cc1
The “hERG current change (%, negative = inhibition) at 1uM” value of the first is lower: -8.09% for the first, 16.2% for the second.

Going from `O=C(NCc1ccccn1)c1ccc(OC2CCN(Cc3ccc(F)cc3F)CC2)cc1` to `COc1ccc(C(=O)NC2CC2)cc1OC1CCN(Cc2ccc(F)cc2Cl)CC1`, the “hERG current change (%, negative = inhibition) at 1uM” value falls from 0.219% to -62%.

Going from `Clc1cccc(OCCCCN2CCCCC2)c1` to `CCC1CCCCN1CCCCOc1cccc(Cl)c1.O=C(O)C(=O)O` (centres unmarked), the “hERG current change (%, negative = inhibition) at 1uM” value falls from -4.66% to -55.6%.

Going from `Clc1cccc(OCCN2CCOCC2)c1.O=C(O)C(=O)O` to `CC(C(=O)NC(N)=O)N1C(=O)NC(c2ccccc2)(c2ccccc2)C1=O` (centres unmarked), the “hERG current change (%, negative = inhibition) at 1uM” value falls from 5.84% to -0.156%.
